# Data as given in PubChem BioAssay.
# The source made the active and inactive calls.
# Legend:
# [1] = test system: PRMT1 (protein arginine N-methyltransferase 1); test: small molecules binding arginine methyltransferase PRMT1 – biochemical, small-molecule microarray, 635 nm fluorescence, primary screen (AID 1088); settings: higher = more signal;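 note: binding of Prmt1 protein to compounds spotted on small-molecule microarray slides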
# [2] = growth effects on S. cerevisiae YJM789 – YJM789 clinical isolate, OD600, 24 h, basal, primary screen (AID 1089); settings: higher = more signal, called active from +8 up or from −8 down;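 note: growth of clinical yeast isolate S. cerevisiae YJM 789 seeded 1000 cells per well; test concentration not given here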
# [3] = S. pombe growth modifiers, basal conditions – strain 972, OD600, 24 h, no modulator, primary screen (AID 1090);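 note: basal condition with compound alone and no growth modifier present; test concentration not given here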; settings: S. pombe 972 growth, higher = more signal, called active from +8 up or from −8 down
# [4] = budding yeast growth modifiers under rapamycin – strain BY4716, OD600, 96 h, primary screen (AID 1091); note: test concentration not given here; settings: S. cerevisiae BY4716 + rapamycin, higher = more signal, called active from +8 up or from −8 down
# [5] = biological target: Torsin-1A-interacting protein 2 (Homo sapiens) (UniProt Q8NFQ8); test: small molecules binding lysate-expressed LULL1 – cell lysate, human LULL1 lysate, 635/667 nm fluorescence, primary screen (AID 1092); settings: small-molecule microarray, hLULL1 lysate binding, 635 nm fluorescence; higher = more signal;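 note: probe is lysate of COS7 cells overexpressing human LULL1; score merges per-feature 667 nm fluorescence with signal-to-noise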
# [6] = optical density change of DRC41 E. coli – strain DRC41, OD650, 24 h, E. coli filamentation project, primary screen (AID 1093);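 note: MC1000 strain lacking acrAB efflux and sulA so SOS filamentation is blocked; test concentration not given here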; settings: E. coli DRC41 growth, higher = more signal, called active from +8 up or from −8 down
# [7] = probe aLefty2 binding to arrayed compounds – biochemical, biotinylated probe, 635/667 nm fluorescence, primary screen (AID 1094); settings: small-molecule microarray, higher = more signal;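 note: score merges spot fluorescence near 667 nm with spot signal-to-noise ratio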
# [8] = test system: Noggin (protein binding on small-molecule microarray); test: small molecules binding Noggin protein – biochemical, 635/667 nm fluorescence, primary screen (AID 1095); settings: 635 nm fluorescence, higher = more signal;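 note: score merges 667 nm feature fluorescence with signal to noise over triplicate slides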
# [9] = biological target: Neurogenic locus notch homolog protein 3 (Homo sapiens) (UniProt Q9UM47); test: small molecules binding NOTCH3 protein – biochemical, 635/667 nm fluorescence, primary screen (AID 1096); settings: small-molecule microarray, 635 nm fluorescence, higher = more signal
# [10] = probe aEGFR binding to arrayed compounds – biochemical, biotinylated probe, 635/667 nm fluorescence, primary screen (AID 1097); settings: small-molecule microarray, higher = more signal;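 note: probe is a biotinylated anti-EGFR antibody binding compounds printed on slides; score combines fluorescence near 667 nm and signal to noise of each spot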
# Chain of Neurogenic locus notch homolog protein 3 (Homo sapiens) (Q9UM47 whole entry, looked up): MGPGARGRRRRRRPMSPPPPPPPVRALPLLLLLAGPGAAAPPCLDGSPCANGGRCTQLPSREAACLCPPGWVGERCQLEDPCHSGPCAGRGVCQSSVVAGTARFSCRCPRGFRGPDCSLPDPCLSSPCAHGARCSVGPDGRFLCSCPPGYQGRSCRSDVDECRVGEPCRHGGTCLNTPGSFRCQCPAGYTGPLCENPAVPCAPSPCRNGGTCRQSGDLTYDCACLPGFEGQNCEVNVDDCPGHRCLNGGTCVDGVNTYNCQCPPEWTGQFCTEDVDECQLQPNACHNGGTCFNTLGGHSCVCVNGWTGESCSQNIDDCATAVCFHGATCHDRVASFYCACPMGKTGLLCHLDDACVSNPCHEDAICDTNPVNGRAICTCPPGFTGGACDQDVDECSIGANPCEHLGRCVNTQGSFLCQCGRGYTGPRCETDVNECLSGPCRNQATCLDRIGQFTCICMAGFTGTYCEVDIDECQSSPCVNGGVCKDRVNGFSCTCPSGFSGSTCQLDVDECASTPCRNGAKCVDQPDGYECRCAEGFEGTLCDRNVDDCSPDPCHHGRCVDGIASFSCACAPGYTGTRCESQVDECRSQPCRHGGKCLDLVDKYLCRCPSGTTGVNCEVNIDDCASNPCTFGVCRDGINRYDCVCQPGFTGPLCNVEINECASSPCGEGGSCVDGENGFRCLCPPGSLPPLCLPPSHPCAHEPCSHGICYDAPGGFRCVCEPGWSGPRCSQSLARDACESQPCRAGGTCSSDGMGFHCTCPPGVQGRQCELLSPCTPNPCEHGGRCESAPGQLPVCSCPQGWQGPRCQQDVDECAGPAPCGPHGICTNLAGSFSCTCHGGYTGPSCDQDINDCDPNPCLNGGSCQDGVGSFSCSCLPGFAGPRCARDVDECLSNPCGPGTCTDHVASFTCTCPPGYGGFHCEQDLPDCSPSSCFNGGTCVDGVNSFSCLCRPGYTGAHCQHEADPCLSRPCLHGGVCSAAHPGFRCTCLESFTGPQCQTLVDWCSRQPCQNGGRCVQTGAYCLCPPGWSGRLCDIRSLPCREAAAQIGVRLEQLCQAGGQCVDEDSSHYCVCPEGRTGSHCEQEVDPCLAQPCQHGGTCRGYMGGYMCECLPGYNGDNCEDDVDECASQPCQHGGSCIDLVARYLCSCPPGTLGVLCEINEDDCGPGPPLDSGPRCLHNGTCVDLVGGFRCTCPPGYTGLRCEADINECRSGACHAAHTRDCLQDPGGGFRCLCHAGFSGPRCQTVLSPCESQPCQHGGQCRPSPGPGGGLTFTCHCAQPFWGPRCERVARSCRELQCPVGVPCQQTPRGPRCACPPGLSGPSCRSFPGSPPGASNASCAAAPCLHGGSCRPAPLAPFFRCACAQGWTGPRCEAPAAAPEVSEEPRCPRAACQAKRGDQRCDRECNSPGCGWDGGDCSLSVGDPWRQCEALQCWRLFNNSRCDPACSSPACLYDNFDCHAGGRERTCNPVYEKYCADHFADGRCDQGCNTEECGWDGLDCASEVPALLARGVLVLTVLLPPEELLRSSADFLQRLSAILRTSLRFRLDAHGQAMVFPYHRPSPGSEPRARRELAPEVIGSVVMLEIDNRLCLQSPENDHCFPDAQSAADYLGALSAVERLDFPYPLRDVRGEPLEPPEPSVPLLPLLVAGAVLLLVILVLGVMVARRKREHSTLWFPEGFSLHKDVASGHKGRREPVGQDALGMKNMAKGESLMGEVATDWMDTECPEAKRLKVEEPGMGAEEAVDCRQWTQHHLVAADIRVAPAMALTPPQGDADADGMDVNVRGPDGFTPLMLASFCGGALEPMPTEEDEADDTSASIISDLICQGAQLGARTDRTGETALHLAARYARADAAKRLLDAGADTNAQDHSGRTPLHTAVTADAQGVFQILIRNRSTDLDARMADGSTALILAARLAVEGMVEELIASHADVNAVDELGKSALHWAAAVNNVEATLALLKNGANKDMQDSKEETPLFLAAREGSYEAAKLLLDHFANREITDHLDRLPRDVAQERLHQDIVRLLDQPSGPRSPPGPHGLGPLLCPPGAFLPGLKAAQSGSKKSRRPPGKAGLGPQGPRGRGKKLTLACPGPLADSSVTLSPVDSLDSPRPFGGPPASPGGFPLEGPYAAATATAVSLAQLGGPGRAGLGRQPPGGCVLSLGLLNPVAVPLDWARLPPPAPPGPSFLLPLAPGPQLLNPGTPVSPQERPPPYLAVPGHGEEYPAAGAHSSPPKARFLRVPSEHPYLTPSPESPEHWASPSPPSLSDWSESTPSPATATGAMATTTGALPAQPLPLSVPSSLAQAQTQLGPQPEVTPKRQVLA
# Chain of Torsin-1A-interacting protein 2 (Homo sapiens) (Q8NFQ8 whole entry, looked up): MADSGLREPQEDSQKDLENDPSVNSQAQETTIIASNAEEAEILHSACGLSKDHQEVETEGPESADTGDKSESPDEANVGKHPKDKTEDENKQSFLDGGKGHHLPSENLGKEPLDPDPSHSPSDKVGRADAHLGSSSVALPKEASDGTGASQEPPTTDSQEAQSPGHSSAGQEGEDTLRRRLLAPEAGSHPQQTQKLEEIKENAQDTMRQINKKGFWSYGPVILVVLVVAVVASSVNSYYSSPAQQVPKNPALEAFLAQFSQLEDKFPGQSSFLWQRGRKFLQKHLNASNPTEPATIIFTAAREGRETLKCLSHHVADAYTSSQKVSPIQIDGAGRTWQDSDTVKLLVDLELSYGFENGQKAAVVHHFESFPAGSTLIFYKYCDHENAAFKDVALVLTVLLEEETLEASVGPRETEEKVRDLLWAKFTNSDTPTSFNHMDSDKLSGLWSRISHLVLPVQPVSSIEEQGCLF
Structure (SMILES),composite z-score [1],z-score [2],z-score [3],z-score [4],composite z-score [5],z-score [6],composite z-score [7],composite z-score [8],composite z-score [9],composite z-score [10]
COC(=O)C[C@H]1O[C@]2(C(=O)N(Cc3ccccc3)c3ccc(I)cc32)[C@@H](C)[C@@H]1[Si](C)(C)c1ccc(OC)cc1,-0.949,0.595 (inactive),0.676 (inactive),1.58 (inactive),-0.484,-0.556 (inactive),-0.0561,-0.598,-0.625,-0.101
COC(=O)C(CC#Cc1ccc2c(c1)[C@]1(C(=O)N2)[C@H](C(=O)N2CCCCCCC2)[C@H]2C(=O)O[C@H](c3ccccc3)[C@H](c3ccccc3)N2[C@@H]1c1ccc(O)cc1)C(=O)OC,-1.19,-0.428 (inactive),0.0597 (inactive),0.702 (inactive),-0.573,0.904 (inactive),-0.294,-0.805,-0.909,-0.221
C=CCN1C(=O)[C@]2(O[C@H](CCn3cc(CCO)nn3)[C@@H]([Si](C)(C)c3ccc(OC)cc3)[C@@H]2C)c2cc(NC(=O)c3ccc(OC)cc3)ccc21,1.25,1.46 (inactive),-1.22 (inactive),1.81 (inactive),0.807,1.94 (inactive),0.205,1.03,0.527,-0.109
C=CCOC(=O)[C@@H]1[C@H]2C(=O)O[C@H](c3ccccc3)[C@H](c3ccccc3)N2[C@H](c2ccc(OCCOC(=O)[C@H]3C[C@H]4C(=O)N5CCC[C@H]5C(=O)N4[C@H]3c3ccc(O)cc3)cc2)[C@@]12C(=O)Nc1ccccc12,1.51,-0.0259 (inactive),-0.766 (inactive),2.42 (inactive),1.44,2.52 (inactive),0.239,0.684,0.695,0.0459
CC(C)C[C@@H]1NC(=O)[C@H](CC(C)C)NC(=O)[C@@]23C(=O)N[C@@H](Cc4ccccc4)C2[C@H](C)[C@@]2(C)O[C@H]2C3/C=C/CC/C=C/CNC1=O (stereo not given in full),1.54,-0.833 (inactive),-2.66 (inactive),-1.74 (inactive),2.01,0.194 (inactive),-0.26,0.413,1.08,-0.0697
C=C(CCCC)/C(=C/C[C@@H](OC(=O)c1ccncc1)c1ccc(CO)o1)c1cnc2ccccc2c1,1.54,0.396 (inactive),-2.43 (inactive),0.322 (inactive),2.54,1.25 (inactive),0.0561,1.64,1.02,0.0071
O=C1C[C@@](C(=O)NC2CC2)(c2ccc([N+](=O)[O-])cc2)[C@@H](c2ccc(CO)cc2I)N1CC12CC3CC(CC(C3)C1)C2,1.48,1.82 (inactive),1.19 (inactive),5.3 (inactive),2.96,-1.05 (inactive),-0.145,1.32,1.07,-0.198
O=C(NCc1ccccc1)c1ccc(Br)cc1[N+](=O)[O-],0.54,-1.19 (inactive),-1.08 (inactive),-0.778 (inactive),0.715,0.768 (inactive),0.109,0.0399,0.338,-0.0353
O=C1c2ccccc2[C@@]2(Cc3ccccc3N(CC(F)(F)F)C2=O)[C@H](c2ccc(CO)cc2)N1C1CCCCC1,0.778,0.315 (inactive),-0.958 (inactive),-1.99 (inactive),1.08,0.825 (inactive),0.0598,1.05,0.601,0.0376
COc1ccc([Si](C)(C)[C@H]2[C@H](CCO)O[C@@]3(C(=O)N(Cc4ccccc4)c4ccc(N5C(=O)c6cccc7cccc5c67)cc43)[C@@H]2C)cc1,0.491,1.05 (inactive),1.11 (inactive),33 (active),1.12,1.97 (inactive),-0.225,-0.453,-0.203,-0.218
C=CCC1=C[C@H]2[C@H]([C@@H]3C=C[C@]2(CC=C)C(=O)[C@]32CO2)[C@@]2(CO2)C1=O,0.388,0.683 (inactive),-21.2 (active),-4.1 (inactive),0.756,2.54 (inactive),0.233,1.65,0.183,0.148
CN1C(=O)C2C=CC(C(O)C3CC=CCC3)N(Nc3ccccc3)C2C1=O (stereo not given),1.47,0.373 (inactive),0.772 (inactive),0.726 (inactive),3.32,-0.623 (inactive),0.344,0.584,1.06,0.112
COc1cc(CO)cc(I)c1O[C@H]1C=C(C(=O)NCCO)C[C@@H](N(CC2CCCCC2)C(=O)c2cc3ccccc3oc2=O)[C@@H]1O,-0.449,0.411 (inactive),-0.858 (inactive),-0.393 (inactive),0.0986,2.1 (inactive),-0.186,0.606,-0.0481,-0.0656
C=CCc1cccc([C@@H]2[C@@H](C)CC[C@H]3C(=O)N4[C@H](c5cccc(CC=C)c5)[C@@H](C)CC[C@H]4C(=O)N23)c1,0.592,-0.988 (inactive),0.0313 (inactive),6.6 (inactive),0.785,0.533 (inactive),0.0163,0.432,0.671,-0.124
CO[C@@H]1COC(=O)[C@H](C)NC(=O)CC=C[C@@H](C)[C@H](NS(=O)(=O)c2ccc(C)cc2)COC(=O)CC=C[C@@H]1C,-0.844,0.79 (inactive),-0.0181 (inactive),0.256 (inactive),-0.382,0.452 (inactive),-0.207,-0.0396,-0.693,-0.211
C=CC[C@]1(C(=O)NCC(O)CO)N=C(c2ccc(OCCCO)cc2)O[C@H]1c1ccccc1 (stereo not given in full),0.16,-1.44 (inactive),-0.514 (inactive),-1.18 (inactive),3.57,2.05 (inactive),0.0544,-0.923,-0.898,-0.169
CCOC(=O)C[C@H]1[C@H](OC(=O)c2cc3ccccc3oc2=O)[C@@H](NC(=O)c2ccc3ccccc3c2)c2cc(OCCCO)ccc2N1C(=O)c1ccc2ccccc2n1,0.154,-0.653 (inactive),-0.777 (inactive),-0.31 (inactive),0.868,2.45 (inactive),-0.225,0.956,1.03,0.0768
CC(C)(C)OC(=O)CC[C@]1(C(=O)N2CCCCC2)N=C(c2ccc(OCCCO)cc2)O[C@H]1c1ccccc1,1.54,-4.57 (inactive),-3.11 (inactive),-1.07 (inactive),3.48,0.726 (inactive),0.0224,1.04,1.15,-0.084
C=CCN1C(=O)[C@@]2(O[C@@H](CCn3cc([C@H](O)c4ccccc4)nn3)[C@H]([Si](C)(C)c3ccc(OC)cc3)[C@H]2C)c2cc(N3CCOC3=O)ccc21,1.15,-1.26 (inactive),-1.88 (inactive),-0.723 (inactive),1.8,2.19 (inactive),-0.0463,-0.0328,0.131,-0.121
CO[C@H]1O[C@H](CO)[C@@H](OC(=O)Nc2ccccc2)[C@H](OC(=O)Nc2ccc3c(c2)OCO3)[C@@H]1OC(=O)Nc1ccc2c(c1)OCO2,1.53,0.058 (inactive),-0.1 (inactive),3.14 (inactive),2.62,1.67 (inactive),-0.0591,-0.0087,0.845,-0.117
[N-]=[N+]=NCc1ccccc1C[C@]1(C(=O)N2CCCCC2)N=C(c2ccc(OCCCO)cc2)O[C@H]1c1ccccc1CN=[N+]=[N-],1.55,0.551 (inactive),0.118 (inactive),8.36 (active),3.35,-0.004 (inactive),-0.0041,0.686,1.14,-0.0703
C=CCc1cccc([C@H]2N[C@H](C(=O)O)CC[C@@H]2C)c1,0.453,0.468 (inactive),0.0843 (inactive),2.04 (inactive),-0.0584,0.271 (inactive),-0.203,1.17,0.245,-0.0828
CC/C=C/C(=O)N(C[C@@H]1CCCO1)[C@@H]1CC(C(=O)NCCO)=C[C@H](Oc2c(I)cc(CO)cc2OC)[C@H]1O,0.505,-0.811 (inactive),-1.79 (inactive),-1.91 (inactive),1.69,-0.159 (inactive),0.0612,-0.294,-0.155,-0.191
O=C(CS)NCCCCCNC(=O)[C@H]1C[C@H]2C(=O)N[C@@H](Cc3ccccc3)C(=O)N2[C@H]1c1ccc(O)cc1,1.54,0.662 (inactive),-0.982 (inactive),1.86 (inactive),2.18,1.12 (inactive),-0.107,1.48,0.781,0.178
CCCN1C(=O)[C@@]2(CCS(=O)(=O)c3ccccc3)N=C(c3ccc(OCCCO)cc3)O[C@H]2c2ccccc21,1.53,0.817 (inactive),0.69 (inactive),4.5 (inactive),2.8,0.341 (inactive),0.0686,1.03,1.09,-0.0118
COC(=O)C1=CC(c2ccc(CO)cc2)=CC(C2CC2)N(Cc2sc3ccccc3c2Cl)C=C1C(=O)OC (stereo not given),1.55,-2.21 (inactive),-5.52 (inactive),-1.12 (inactive),3.07,-2.06 (inactive),0.214,0.331,1.1,0.157
C=CC[C@]1(C(N)=O)N=C(c2ccc(OCCCO)cc2)O[C@H]1c1ccccc1CN=[N+]=[N-],1.1,-1.36 (inactive),-0.881 (inactive),-0.655 (inactive),3.05,1.85 (inactive),0.0565,0.126,-0.907,0.0183
O=C(NCc1ccccc1)[C@@]1(Cc2ccccc2)COC(c2ccc(OCCCO)cc2)=N1,1.41,1.51 (inactive),-1.24 (inactive),36.4 (active),3.11,0.624 (inactive),0.188,-0.629,-0.0046,-0.054
C[C@@H]1NC(=O)CC=C[C@@H](C)[C@@H]2C=C[C@H](O)[C@@H](COC(=O)[C@H](C)NC(=O)CC=C[C@@H](C)[C@@H]3C=C[C@H](O)[C@@H](COC1=O)O3)O2,0.0027,-1.07 (inactive),-2.24 (inactive),-0.764 (inactive),-0.178,0.602 (inactive),-0.221,0.464,0.108,-0.0262
